Most compounds without a hit are left out; they make up all but 4% or so of the library.
RecA splice inh: blocks M. tuberculosis RecA intein splicing; cell-free RecA intein splicing, fluorescence; actives 0.75% (n = 290,000); P9WHJ3; inhibition, % (test concentration not listed); in the data active = inhibition above about 30%; inconclusive = no clear call, values can overlap the other calls;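 note: 0% = vehicle wells and 100% = reference inhibitor control wells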
GDH-TPI inh: counter-screen for M. tuberculosis FBA inhibitors: GDH-TPI coupled enzymes | GDH-TPI coupled enzyme counterscreen, NADH absorbance | actives 1.2% (n = 360,000) | inhibition, % at 4.8 µM | AID 588335; in the data active = inhibition above about 30%;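 note: 0% = DMSO wells and 100% = wells lacking the enzyme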
FBA Mtb inh: inhibitors of M. tuberculosis fructose-bisphosphate aldolase. purified M. tuberculosis FBA, fluorescence read-out. AID 588726. inhibition, % at 1 µM. actives 2.3% (n = 360,000). P9WQA3; in the data active = inhibition above about 27%;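 note: 0% = vehicle and 100% = reference inhibitor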
Target sequence (P9WQA3 whole entry, looked up): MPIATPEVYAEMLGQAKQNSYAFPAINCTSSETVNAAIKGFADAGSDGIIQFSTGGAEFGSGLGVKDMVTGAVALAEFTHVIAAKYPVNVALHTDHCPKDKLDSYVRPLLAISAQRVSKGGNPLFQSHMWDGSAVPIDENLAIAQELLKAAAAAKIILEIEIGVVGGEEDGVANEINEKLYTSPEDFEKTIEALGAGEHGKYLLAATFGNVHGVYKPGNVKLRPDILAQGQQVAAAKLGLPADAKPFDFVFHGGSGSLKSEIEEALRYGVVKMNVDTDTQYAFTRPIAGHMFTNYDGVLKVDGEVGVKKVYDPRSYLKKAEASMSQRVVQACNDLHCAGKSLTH
UGM FP inh: blocks M. tuberculosis UGM enzyme. P9WIQ1. actives 0.06% (n = 320,000). AID 504406. purified UGM, fluorescence polarization probe displacement. inhibition, % at 10 µM; in the data active = inhibition above about 10%, passing the limit was not always enough; inconclusive = no clear call, values can overlap the other calls
Mtb bLac sens: beta-lactam sensitization of Mtb H37Rv | M. tuberculosis H37Rv growth with meropenem, percent inhibition | actives 0.27% (n = 330,000) | AID 434955 | inhibition, % at 25 µM; call rule not given here;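 note: growth measured after seven days incubation then overnight dye step; 0% = bacteria only wells and 100% = bacteria with antibiotic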
Rv3671c protease: Rv3671c (M. tuberculosis) protease inhibition; P9WHR9; inhibition, % at 5.96 µM; actives 0.048% (n = 320,000); AID 2606; in the data active = inhibition above about 38%;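 note: extracellular domain of Rv3671c used as enzyme; 0% = enzyme with DMSO and 100% = no enzyme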
The depositor's hits bear a star; i = inactive; ? = inconclusive; . = no result shown; + = active, no number.

SMILES	RecA splice inh	GDH-TPI inh	FBA Mtb inh	UGM FP inh	Mtb bLac sens	Rv3671c protease
CCCOc1ccc(Cc2c(O)nc(SC)[nH]c2=O)cc1	-4	5	-1	0	-10	-7
CNC(=O)Oc1cccc(-c2cn3cc(Cl)ccc3n2)c1	-2	11	6	.	4	0
Cc1ccc2c(c1)[C@H]1[C@H](CO2)[C@H](c2ccccc2)[C@]2(C)C(=O)NCC(=O)N12	.	-7	0	0	-2	-1
Cc1ccc(CSc2ncnc3c2cnn3-c2ccccc2)cc1	0	2	1	-1	12	1
COc1ccc(CCC(=O)OCC(=O)c2cccc(OC)c2)cc1	13	6	-1	2	13	-6
Cc1ccc(NC(=O)C(c2ccccc2)N2CCN(CC(=O)N3CCOCC3)CC2)cc1Cl (stereo not given)	.	2	2	0	-4	-5
Cc1ccc(C(=O)N/C(=C/c2ccc(-c3cccc([N+](=O)[O-])c3)o2)C(=O)NC(C)C)cc1	-1	49*	-3	2	65	2
COc1ccc(C)cc1CN(C)c1ccc(S(=O)(=O)N2CCN(C)CC2)cn1	.	3	-1	.	.	.
Cc1c2c(n3c(nc4ccccc43)c1C#N)N(CCN(C)C)CC2	i	-2	+	0	-2	-4
COc1ccc(C(=O)NC(C(=O)NCC2(N3CCCCC3)CCCCC2)C(C)C)cc1 (stereo not given)	.	11	5	-2	3	5
CCCc1[nH]nc2c1C(c1ccccc1OCC)C(C#N)=C(N)O2 (stereo not given)	67*	1	-3	3	-2	-8
Cc1ccc(OCCC(=O)OC(C)C(=O)Nc2c(C)n(C)n(-c3ccccc3)c2=O)cc1 (stereo not given)	-1	7	0	0	1	5
CC(=O)NC1=C(N2CC2C)C(=O)C(NC(C)=O)=C(N2CC2C)C1=O (stereo not given)	.	32*	-4	.	.	.
CC1(C(=O)NS(=O)(=O)c2ccc(Cl)s2)CCN1C(=O)C1(c2ccc(Cl)cc2)CCC1 (stereo not given)	.	16	2	.	.	.
C=CCN1N=C(/C=C/c2ccc(OC)cc2)CCC1=O	-3	34*	-1	2	4	4
COc1ccc2cc(/C(C)=N/NC(=O)c3cc(C)oc3C)ccc2c1	.	9	198*	.	.	.
COC(=O)c1cc2c(ccc3ccccc32)oc1=O	i	20	+	-4	99	6
COc1ccc(C(=O)N/C(N)=N/c2nc3ccccc3o2)cc1	2	9	8	1	68	-2
O=C1Nc2ccc(S(=O)(=O)NCc3ccco3)c3cccc1c23	-45	7	26	0	10	-1
CCOc1ccc2c(C)c(Cl)c(=O)oc2c1	0	12	+	4	-3	5
O=C(COC(=O)C1C2CC3OC(=O)C1C3C2)Nc1ccc(Br)cc1 (stereo not given)	1	-2	2	2	-6	3
CCc1ccc(C2C(C#N)=C(N)SC(N)=C2C#N)cc1	-7	31*	7	-2	3	-23
CNc1nnc(-c2ccc(OC)cc2)s1	11	1	3	0	7	1
Cn1c2ccccc2c(=O)c2ccc(C#CC3(O)CCCCC3)cc21	i	12	171*	3	96	-34
Cc1ccc(CNC(=O)C2(C)CCN2C(=O)Cc2ccc(-c3ccccc3)cc2)cc1 (stereo not given)	.	-5	-1	.	.	.
SMILES	RecA splice inh	GDH-TPI inh	FBA Mtb inh	UGM FP inh	Mtb bLac sens	Rv3671c protease
CCOC(=O)Cc1csc(NC(=O)/C=C/c2ccc(Cl)cc2)n1	1	22	-5	1	1	5
COc1c2ccoc2nc2c(OC)c(OC[C@@H](O)C(C)(C)O)ccc12	.	23	146*	2	-4	4
C[C@H](CO)N1C[C@H](C)[C@@H](CN(C)C(=O)CN2CCOCC2)Oc2cc(Br)ccc2S1(=O)=O	.	-7	3	.	.	.
O=C(O)c1ccc(C=NN2CCCCCC2)cc1	.	36*	4	.	.	.
O=c1c2c([nH]c3ccccc13)CCC2	2	6	4	2	-7	-2
COc1cccc(C(=O)O/N=C(\N)CS(=O)(=O)c2ccccc2)c1	2	-4	7	4	-5	-7
C=CCn1c2ccccc2c(=O)c2cc(C#CC[C@@H](C)O)ccc21	.	13	+	4	24	-25
COc1ccc(OCCOC(=O)CN2C(=O)NC3(CCCC3)C2=O)cc1	-5	-5	1	-1	-10	-8
COc1ccccc1CCC(=O)N1CCN(S(=O)(=O)c2cccc(F)c2)CC1	-1	6	-3	-2	-1	14
C=CCNC(=O)c1c(N)n(Cc2ccco2)c2nc3ccccc3nc12	-232	11	113*	3	14	-13
CCCCn1c(C)nc2c(=O)n(C)c(=O)[nH]c21	-1	7	2	3	3	3
C=CCNc1oc(/C=C/c2ccccc2)nc1C#N	-22	48*	+	-1	.	-6
CC(C)(C)CNC(=O)c1cccc2c1C(=O)c1ccc(-c3cc4ccccc4o3)cc1S2(=O)=O	.	5	4	3	-3	-17
Cc1ccc2c(c1)COc1c3ccc(C(=O)N[C@@H](CO)C(C)C)cc3nn1-2	0	21	33*	1	53	4
COc1ccccc1/C=C/C=N/n1c(-c2n[nH]c3c2CCC3)n[nH]c1=S	.	33*	6	-3	-12	-5
CCOc1ccc(-c2[nH]nc3c2C(c2ccc4c(c2)OCO4)C(C#N)=C(N)O3)cc1OC (stereo not given)	60*	-1	1	0	-8	-9
COc1ccc(-c2[nH]nc3c2C(c2ccsc2)C(C#N)=C(N)O3)cc1 (stereo not given)	71*	15	1	2	4	-3
COc1c(CC=C(C)C)c(O)cc2oc(=O)c3c4ccc(O)cc4oc3c12	-30	5	142*	-1	-2	-7
COc1ccc(N2C(=O)c3cccc4cccc(c34)C2=O)cc1	-1	6	-3	3	-6	-3
COc1ccc(C(=O)NCCN2C(=O)S/C(=C\c3cccnc3)C2=O)c(OC)c1OC	10	33*	-1	-3	1	-2
O=C(CNc1ccc2c(c1)OCO2)N/N=C\c1cn(Cc2ccccc2)c2ccccc12	-3	31*	1	1	18	1
COC(=O)c1c(C#N)c(N)nc2c1CCCC2	-27	6	125*	-1	-11	2
N#C/C(=C\c1cccc(NC(=O)c2ccccc2Cl)c1)C(=O)NCCc1ccccc1	36*	2	-5	-2	-2	-17
Cc1cc(C)c(C(=O)/C=C/c2ccc(C(C)C)cc2)c(=O)[nH]1	7	42*	-1	-1	.	0
Cc1c(OC(C(=O)O)c2ccccc2)ccc2c1oc(=O)c1ccccc12 (stereo not given)	0	24	139*	-1	-6	1
CNC(=O)c1cc2c(=O)n3cccc(C)c3nc2n(C(C)C)c1=N	i	7	+	2	-8	7
